Among the data in PubChem BioAssay AID463173 (ICCB-Longwood Screening Facility, Harvard Medical School, 2010) are survival values, retold here.

In all, about 52,000 compounds went through this assay and about 4,300 (8.3%) were called active. No stated cut-off is given here; in the data, active means survival mostly below about 52% (no sharp cut-off); inactive means mostly above about 56%. What follows is part of a selection rich in actives, with near analogues and random picks from the rest.

For the assay, the system named is DeltatarO mutant. Kind of assay: growth inhibition of S. aureus wild type versus tarO mutant, primary screen, teichoic acid synthesis inhibitors, RN4220, OD600 (AID 463173). Particulars: OD600, 18 h, hits give low values, screened at 18.75 µg/mL (by protocol).
In the case of `COC(=O)c1cc2oc3ccccc3c2n1Cc1ccccc1Cl`, the survival is 72% (inactive).

In the case of `Cc1ccc(C2=NC(c3ccc(F)cc3)=Nc3ccc(C)cc3N2)cc1`, the survival was 72% (inactive).

`CCOC(=O)c1ccc2nc(C)cc(Nc3ccc(OC(C)C)cc3)c2c1`: the survival was 133% (inactive).

Turning to `Cc1ccc(-c2nc3nc(C)cc(N4CCN(c5cccc(C)c5C)CC4)n3n2)cc1`, the survival is 128% (inactive).

As for `CCCCNC(=O)CSC1=Nc2ccccc2C2=NC(CCC(=O)NCc3ccccc3OC)C(=O)N12` (stereo not drawn), the survival was 0% (active).

With `COCCCNc1ncnc2c1cnn2-c1ccc(F)cc1`, the survival is 86% (inactive).

In the case of `CC(C)CCNC(=O)c1ccc(Cn2c(=O)c3cccn3c3cccnc32)cc1`, the survival was 64% (inactive).

With `COc1ccc(-c2cc(C(F)(F)F)nc(NCc3ccc(Cl)cc3)n2)cc1`, the survival was 3% (active).

As for `COc1ccccc1CNC(=O)C(C)n1c(=O)cc(C(F)(F)F)c2c(C)nn(C)c21` (stereo not drawn), the survival was 94% (inactive).

For `CCc1ccc2ncc(C(=O)c3ccc(C)c(C)c3)c(N3CCC(C(N)=O)CC3)c2c1`, the survival is 86% (inactive).

As to `Cc1ccnc(NS(=O)(=O)c2ccc(NC(=O)c3nc(SC(C)C)ncc3Cl)cc2)n1`, the survival is 58% (inactive).

For the compound `Cc1ccc(S(=O)(=O)NCC(c2ccc(N(C)C)cc2)N2CCc3ccccc32)cc1` (stereo not drawn), the survival was 0% (active).

On to `CN(C)c1ccc(/C=C(\C#N)c2nc(-c3ccc(Cl)c(Cl)c3)cs2)cc1`, for which the survival was 76% (inactive).

With `O=C(CSc1oc(-c2ccccc2)nc1S(=O)(=O)c1ccc(Cl)cc1)Nc1ccc(F)cc1`, the survival is 162% (inactive).

For the compound `Cc1ccc(CNC(=O)c2nc(SCc3ccc(F)cc3)ncc2Cl)cc1`, the survival is 71% (inactive).

As to `CCc1nnc(NC(=O)C(=O)c2cc(C)n(-c3ccccc3)c2C)s1`, the survival was 77% (inactive).

As for `Cc1ccc2cc(CN(CCN(C)C)C(=O)NC3CCCCC3)c(=O)[nH]c2c1`, the survival was 101% (inactive).

For `COc1cccc(CNC(=O)c2cc3c(s2)-c2ccccc2OC3)c1`, the survival is 42% (active).

Turning to `COC(=O)c1c(NC(=O)C2c3ccccc3Oc3ccccc32)sc2c1CCC(C(C)(C)C)C2` (stereo not drawn), the survival is 78% (inactive).

With `CCOC(=O)c1ccc(NC(=O)C2Cc3ccccc3CN2S(=O)(=O)c2ccc(Cl)cc2)cc1` (stereo not drawn), the survival was 53% (inactive).

Take `Cc1nn(-c2ccccc2)c2sc(C(=O)Nc3cccc(Cl)c3)cc12`: the survival was 2% (active).

Consider `O=C(NC1CCCC1)c1ccc2c(=O)n(Cc3ccccc3)c(SCc3cccc(F)c3)nc2c1`, for which the survival was 72% (inactive).

Turning to `C=CCc1cccc2cc(NC(C)=O)c(=O)oc12`, the survival is 76% (inactive).

On to `Cc1cccc(CN2CCN(CC(=O)NCc3ccc(Cl)cc3)C2=O)c1`, for which the survival is 72% (inactive).

On to `Cc1ccc(CSc2c(C)cnc3c2c(=O)n(C)c(=O)n3C)cc1`, for which the survival is 78% (inactive).

For the compound `O=C(NCc1cccc(Cl)c1)c1cc2c(s1)-c1ccccc1SC2`, the survival was 64% (inactive).

Consider `CCOC(=O)c1ccc2c(c1)N(Cc1ccc(F)cc1Cl)C(=O)c1ccccc1S2(=O)=O`, for which the survival was 90% (inactive).

With `Nc1ncc(S(=O)(=O)NCc2cccc(Cl)c2)cn1`, the survival was 74% (inactive).

In the case of `CCCCOc1ccc(S(=O)(=O)NCc2csc(-c3ccc(OC)cc3)n2)cc1`, the survival is 88% (inactive).

In the case of `O=C(CSc1nc2c([nH]c3ccccc32)c(=O)n1-c1ccccc1)c1ccccc1`, the survival is 77% (inactive).

Take `Cc1nnsc1C(=O)Oc1ccc(C(C)C)cc1`: the survival is 89% (inactive).

For the compound `COc1ccc(-c2nc(C)c(CCNC(=O)c3cccs3)s2)cc1`, the survival is 61% (inactive).

For `CONc1nc(NC(C)(C)C)nc(OCC#N)n1`, the survival was 97% (inactive).

Turning to `CCCn1c2ccccc2c2cnn(CC(=O)NCCc3ccc(OCC)c(OCC)c3)c(=O)c21`, the survival is 92% (inactive).

`O=C(Nc1ccccc1F)c1oc2ccccc2c1NC(=O)c1c(F)cccc1F`: the survival was 26% (active).

On to `COc1cccc(NC(=O)CC(C)S(=O)(=O)c2ccc3c(c2)NC(=O)CO3)c1` (stereo not drawn), for which the survival is 115% (inactive).

As for `O=C(NCCn1cc(SCc2ccc(F)cc2)c2ccccc21)c1cccs1`, the survival was 50% (inactive).

With `COc1ccc2c(c1)c(=O)c(S(=O)(=O)c1ccccc1)cn2CC(=O)Nc1ccc(C)c(Cl)c1`, the survival is 97% (inactive).

As for `Cc1ccc(-n2nc(C)c3c(C(F)(F)F)cc(-c4cccnc4)nc32)cc1C`, the survival is 42% (inactive).

Consider `O=C(CSc1ncc(-c2ccccc2)[nH]1)Nc1cccc(C(F)(F)F)c1`, for which the survival is 12% (active).

Consider `CCOC(=O)C1CCN(C(=O)c2ccc(C)c(NC(=O)c3nsc4ccccc34)c2)CC1`, for which the survival is 88% (inactive).

Regarding `Cc1ccc(OCC(=O)Nc2ccc3nc(SCC(=O)Nc4ccc(C)cc4C)sc3c2)cc1`, the survival is 73% (inactive).

For `CN(Cc1ccc(F)cc1)S(=O)(=O)c1nnc(NC(=O)c2ccc(F)cc2)s1`, the survival was 81% (inactive).

For `CC1CCCCC1NC(=O)CN1CCC(NC(=O)c2cccc(F)c2)CC1` (stereo not drawn), the survival is 85% (inactive).

In the case of `CCN(CC)C(=O)/C(=C\c1ccc(OC)c(OC)c1)n1ccccc1=O`, the survival was 103% (inactive).

`COC(=O)CSc1ccc2nnc(CCNS(=O)(=O)c3ccccc3)n2n1`: the survival was 118% (inactive).

Turning to `CCc1ccc(CN(C(=O)Nc2cccc(Cl)c2)c2ccccn2)cc1`, the survival was 94% (inactive).

As to `Cc1ccccc1C(=O)Nc1nnc(S(=O)(=O)N(C)Cc2ccc(Cl)cc2)s1`, the survival was 102% (inactive).

For the compound `Cc1ccc(-c2nc(NC(=O)CSc3ncnc4sc5c(c34)CCC(C)C5)ns2)cc1` (stereo not drawn), the survival was 69% (inactive).

As to `N#CC(C#N)=Cc1cn(CC(=O)Nc2ccccc2)c2ccccc12`, the survival is 66% (inactive).

As for `Cc1ccc(C(=O)N2CCn3c4c(c5cc(C)ccc53)CCCC42)cc1` (stereo not drawn), the survival is -1% (active).

Regarding `Cn1c(=O)c2c(nc(SCC(=O)Nc3ccc(F)cc3)n2Cc2ccc(Cl)cc2)n(C)c1=O`, the survival is 31% (active).

For the compound `CCOC(=O)CSc1nc(-c2ccc(OCC)cc2)cc(C(F)(F)F)c1C#N`, the survival was 67% (inactive).

Take `Cc1ccc2nc(-c3cccs3)c(Nc3ccc4c(c3)OCCO4)n2c1`: the survival was 99% (inactive).

For the compound `CCOc1ccc(N2CC(c3nc4ccccc4n3CCCCOc3ccc(OC)cc3)CC2=O)cc1` (stereo not drawn), the survival was 55% (inactive).

For `CCN1CC=C2C(C#N)=C(N)C(C#N)(C#N)C(c3ccc(OC)c4ccccc34)C2C1` (stereo not drawn), the survival is 108% (inactive).

With `CCc1ccc(S(=O)(=O)Nc2ccc3c(c2)n(C)c(=O)c(=O)n3C)cc1`, the survival was 79% (inactive).

Consider `CCOC(=O)c1ccccc1NC(=O)CSc1cc(C)[nH]c(=O)n1`, for which the survival is 88% (inactive).

With `CN(Cc1ccccc1)C(C(=O)NC1CCCCC1)c1ccc(Cl)cc1` (stereo not drawn), the survival was 37% (active).

`Cc1ccccc1NC(=O)c1ccc2nc(Cc3ccccc3)oc2c1`: the survival was 102% (inactive).

Regarding `Cc1ccc(Cl)cc1NC(=O)CN1C(=O)COc2ccc(S(=O)(=O)N3CCOCC3)cc21`, the survival is 101% (inactive).

Consider `CC(=O)c1ccc(NC(=O)C2CCN(S(=O)(=O)c3ccc4[nH]c5c(c4c3)CCCCC5)CC2)cc1`, for which the survival is 94% (inactive).

Take `CCCCOC(=O)c1ccc(NC2=NS(=O)(=O)c3ccccc32)cc1`: the survival was 66% (inactive).

On to `Cc1ccc(OCc2cc(=O)n3cc(C)sc3n2)c(C)c1`, for which the survival is 59% (inactive).

In the case of `CCc1ccc(-c2nn(CC(=O)NCc3ccccc3)c3c2cnc2ccc(F)cc23)cc1`, the survival was 92% (inactive).

Turning to `COc1ccc(CNC(=O)CN2C(=O)CCn3nc(-c4cn(C)c5ccccc45)cc32)cc1`, the survival is 96% (inactive).

In the case of `CCOc1ccccc1CNC(=O)CN1C(=O)CCn2nc(-c3cn(C)c4ccccc34)cc21`, the survival is 66% (inactive).

Regarding `CCOc1ccc(CNC(=O)CN2C(=O)CCn3nc(-c4cn(C)c5ccccc45)cc32)cc1OC`, the survival was -4% (active).

On to `CCc1ccccc1NC(=O)CSc1nnc(-c2ccc(OC)cc2)s1`, for which the survival is 80% (inactive).

For the compound `Cc1ccc(C(=O)Nc2ccc3nc(SCC(=O)N4CCCc5ccccc54)sc3c2)cc1`, the survival is 80% (inactive).

Regarding `CCOc1ccc(CNc2cc(C)nc3nc(-c4cccc(C)c4)nn23)cc1OC`, the survival was 95% (inactive).

For the compound `CCCCN(CC)CCCNC(=O)CN1C(=O)CSc2ccc(S(=O)(=O)N3CCOCC3)cc21`, the survival is 97% (inactive).

Consider `O=C(NCC1CCN(Cc2ccccc2F)CC1)Nc1ccc(F)c(Cl)c1`, for which the survival is 100% (inactive).

For the compound `O=C(NCC1CCN(Cc2cccc(Cl)c2)CC1)Nc1cc(Cl)ccc1Cl`, the survival was 17% (active).

For `Cc1ccc(CN2CCC(CNC(=O)Nc3cccc(Cl)c3C)C2)cc1` (stereo not drawn), the survival was 75% (inactive).

In the case of `Cc1ccc(CN2CCC(CNC(=O)Nc3ccccc3F)CC2)cc1`, the survival is 113% (inactive).

As to `O=C(NCC1CCN(Cc2cccc(Cl)c2)CC1)Nc1ccc(F)c(Cl)c1`, the survival is 55% (inactive).

For `Cc1ccc(NC(=O)NCC2CCN(Cc3cccc(Cl)c3)CC2)cc1Cl`, the survival was -5% (active).

As for `COc1ccc(Cn2ccnc2SCC(=O)Nc2ccc3c(c2)OCCO3)cc1`, the survival is 94% (inactive).

Take `Cc1cccn2c(=O)c3cc(C(=O)NC(C)(C)C)n(C)c3nc12`: the survival was 61% (inactive).

Consider `CCCN(CCC)C(=O)c1cc2c(=O)n3cccc(C)c3nc2n1C`, for which the survival is 62% (inactive).

With `Cc1cccn2c(=O)c3cc(C(=O)NC(C)C)n(C)c3nc12`, the survival was 53% (active).

`CCCCN(CCCC)C(=O)c1cc2c(=O)n3cccc(C)c3nc2s1`: the survival is -13% (active).

With `CCCCN(CC)C(=O)c1cc2c(=O)n3cccc(C)c3nc2s1`, the survival is 54% (inactive).

For the compound `CCCCN(CC)C(=O)c1cc2c(=O)n3cccc(C)c3nc2n1C`, the survival is 56% (active).

As for `O=C(NCc1ccc(F)cc1)c1cc2c(=O)n3ccccc3nc2s1`, the survival is 140% (inactive).

Turning to `CCCCN(CCCC)C(=O)c1cc2c(=O)n3ccccc3nc2s1`, the survival was 39% (active).

In the case of `CCCN(CCC)C(=O)c1cc2c(=O)n3cccc(C)c3nc2s1`, the survival is 56% (inactive).

With `CCCCN(CC)C(=O)c1cc2c(=O)n3ccccc3nc2n1C`, the survival was 50% (inactive).

Turning to `CCOC(=O)CNC(=O)c1cc2c(=O)n3cccc(C)c3nc2n1C`, the survival is 102% (inactive).

For the compound `CCCCc1ccc(NC(=O)c2cc3c(=O)n4ccccc4nc3s2)cc1`, the survival is 89% (inactive).

`CC(=O)c1ccc(C(=O)N(Cc2cccnc2)c2nc3c(C)c(C)ccc3s2)cc1`: the survival was -1% (active).

Consider `Cc1c(NS(=O)(=O)c2cccc(C(=O)O)c2)c(=O)n(-c2ccccc2)n1C`, for which the survival was 67% (inactive).
